Test results as given in PubChem BioAssay.

Key:
[1] = test system: Botulinum neurotoxin type F light chain protease (Clostridium botulinum); assay: Clostridium botulinum type F light chain protease inhibitors, microsphere substrate cleavage, validation (AID 588459); details: multiplex microsphere protease substrate cleavage assay, flow cytometry; at 10 µM; stronger effect = higher value
[2] = molecular target: Botulinum neurotoxin type A (Clostridium botulinum) (UniProt P0DPI0); assay: BoNT/A light chain protease inhibitors, biochemical, multiplex microsphere flow cytometry, validation set (AID 588460); details: at 10 µM, stronger effect = higher value
[3] = molecular target: Lethal factor (Bacillus anthracis) (UniProt P15917); assay: Bacillus anthracis lethal factor inhibition, microsphere flow cytometry protease assay, validation at 10 µM (AID 588461); details: multiplex microsphere protease cleavage assay, stronger effect = higher value

Measured: inhibition

Sequence of Lethal factor (Bacillus anthracis) (P15917 whole entry, looked up): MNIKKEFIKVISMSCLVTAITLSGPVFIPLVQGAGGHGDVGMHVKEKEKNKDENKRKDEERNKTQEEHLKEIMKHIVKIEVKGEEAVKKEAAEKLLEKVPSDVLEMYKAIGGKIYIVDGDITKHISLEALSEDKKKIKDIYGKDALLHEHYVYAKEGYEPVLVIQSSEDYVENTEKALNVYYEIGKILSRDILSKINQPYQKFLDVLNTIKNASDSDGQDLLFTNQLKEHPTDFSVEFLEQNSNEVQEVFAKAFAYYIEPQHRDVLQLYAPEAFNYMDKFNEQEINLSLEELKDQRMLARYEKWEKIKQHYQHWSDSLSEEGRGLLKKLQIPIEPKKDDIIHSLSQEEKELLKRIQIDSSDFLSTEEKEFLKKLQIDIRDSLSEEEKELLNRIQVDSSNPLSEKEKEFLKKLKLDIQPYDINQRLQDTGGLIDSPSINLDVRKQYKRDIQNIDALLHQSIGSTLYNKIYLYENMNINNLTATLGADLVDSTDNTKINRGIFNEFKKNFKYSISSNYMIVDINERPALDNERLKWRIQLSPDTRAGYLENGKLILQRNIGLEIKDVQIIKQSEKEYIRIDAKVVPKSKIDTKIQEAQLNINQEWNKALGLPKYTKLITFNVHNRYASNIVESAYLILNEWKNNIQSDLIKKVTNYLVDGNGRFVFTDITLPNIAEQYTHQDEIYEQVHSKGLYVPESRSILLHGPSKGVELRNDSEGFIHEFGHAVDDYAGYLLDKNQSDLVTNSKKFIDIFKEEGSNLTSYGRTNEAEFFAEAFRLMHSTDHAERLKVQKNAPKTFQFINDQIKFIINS
Sequence of Botulinum neurotoxin type A (Clostridium botulinum) (P0DPI0 whole entry, looked up): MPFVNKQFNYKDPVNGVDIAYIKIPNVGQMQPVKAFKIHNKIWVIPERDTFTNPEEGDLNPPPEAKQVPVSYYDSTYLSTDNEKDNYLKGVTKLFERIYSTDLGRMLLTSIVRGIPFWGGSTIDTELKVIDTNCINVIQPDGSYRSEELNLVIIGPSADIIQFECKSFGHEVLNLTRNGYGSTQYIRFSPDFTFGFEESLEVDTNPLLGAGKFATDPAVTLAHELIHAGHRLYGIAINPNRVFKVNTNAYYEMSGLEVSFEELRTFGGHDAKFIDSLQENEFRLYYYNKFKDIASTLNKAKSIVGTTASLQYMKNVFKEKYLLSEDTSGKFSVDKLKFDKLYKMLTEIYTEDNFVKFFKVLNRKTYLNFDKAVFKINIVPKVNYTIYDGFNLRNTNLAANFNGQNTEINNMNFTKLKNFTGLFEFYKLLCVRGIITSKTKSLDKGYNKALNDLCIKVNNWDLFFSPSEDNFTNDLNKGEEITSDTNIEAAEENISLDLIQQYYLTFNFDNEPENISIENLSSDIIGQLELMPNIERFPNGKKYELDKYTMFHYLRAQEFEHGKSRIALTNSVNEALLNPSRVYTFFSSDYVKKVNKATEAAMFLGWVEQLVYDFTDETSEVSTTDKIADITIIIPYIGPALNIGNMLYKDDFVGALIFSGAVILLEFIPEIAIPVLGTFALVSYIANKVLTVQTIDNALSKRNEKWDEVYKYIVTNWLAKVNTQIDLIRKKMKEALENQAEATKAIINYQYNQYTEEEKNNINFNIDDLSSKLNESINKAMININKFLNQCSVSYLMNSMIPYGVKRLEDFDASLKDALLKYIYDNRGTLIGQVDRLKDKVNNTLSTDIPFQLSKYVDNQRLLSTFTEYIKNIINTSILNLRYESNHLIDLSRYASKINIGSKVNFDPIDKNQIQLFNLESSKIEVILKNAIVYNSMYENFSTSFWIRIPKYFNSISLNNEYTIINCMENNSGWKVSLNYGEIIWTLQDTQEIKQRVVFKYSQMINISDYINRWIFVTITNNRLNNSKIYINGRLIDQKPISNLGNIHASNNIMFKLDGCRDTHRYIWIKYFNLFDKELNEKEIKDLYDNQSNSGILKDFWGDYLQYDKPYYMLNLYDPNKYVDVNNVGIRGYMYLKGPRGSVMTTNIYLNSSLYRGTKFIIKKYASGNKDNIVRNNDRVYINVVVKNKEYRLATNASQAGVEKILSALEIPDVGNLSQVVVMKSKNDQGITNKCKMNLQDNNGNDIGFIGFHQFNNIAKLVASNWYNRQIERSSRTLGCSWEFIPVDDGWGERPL

COc1cc(CNCCc2c[nH]c3ccccc23)cc(Cl)c1OCC(N)=O
inactive: [1] -3.4% | [2] 0% | [3] -5.2%

Cc1oc2c(O)c(O)ccc2c(=O)c1-c1ccccc1
inactive: [1] 1.6% | [2] 0.4% | [3] 2%

CCS(=O)(=O)CCn1c([N+](=O)[O-])cnc1C
inactive: [1] 2.2% | [2] 0.7% | [3] 3.7%

COc1ccc(CCNC(=S)NC(=O)/C=C/c2ccc(C)cc2)cc1OC
inactive: [1] 0.1% | [2] -1.3% | [3] -7.3%

Cc1cccc(C2=N/C(=C\c3cccnc3)C(=O)O2)c1
inactive: [1] -1.1% | [2] 1.9% | [3] 3.7%

Cc1ccc2occ(C(=O)c3ccco3)c(=O)c2c1
inactive: [1] 1.1% | [2] -0.5% | [3] 2.6%

COc1cc2c(cc1OC)C1(CCCC1)CNC2c1cccc([N+](=O)[O-])c1 (stereo not given)
inactive: [1] 1% | [2] 0.1% | [3] -9.4%

COc1ccc(Br)cc1C(=O)Nc1ccc(C(=O)O)cc1
inactive: [1] 1% | [2] 1% | [3] -2.2%

CCOc1ccc(C(=O)/C=C/c2cc(OC)c(OC)c(OC)c2)cc1
inactive: [1] 0.5% | [2] -0.5% | [3] 4.5%

N=c1c[n+](N2CCOCC2)[n-]o1
inactive: [1] -6.3% | [2] 0.1% | [3] 0.2%

CC(C)COCC1CC2(CC(C)(c3csc(N)n3)OC2=O)C(=O)O1 (stereo not given)
inactive: [1] -3.2% | [2] -1.9% | [3] 9.1%

COc1ccc(CC(=O)NCC2(c3ccc(OC)c(OC)c3)CCOCC2)cc1
inactive: [1] 3.5% | [2] -0.9% | [3] -1.6%

Cc1occc(=O)c1O
inactive: [1] 2.1% | [2] 0.8% | [3] -1.7%

c1cnc2c(c1)ccc1cccnc12
inactive: [1] -1.4% | [2] -5.9% | [3] -2.3%

O=C(OCC(O)C(O)COC(=O)c1ccccc1)c1ccccc1 (stereo not given)
inactive: [1] -0.4% | [2] 0.6% | [3] 2.1%

CC(C)CC1c2[nH]c3ccccc3c2CCN1C(=O)CCC(=O)N(C)C (stereo not given)
inactive: [1] 1.9% | [2] -0.3% | [3] 2.9%

CCOC(=O)c1ccccc1NC(=O)c1ccc(F)cc1
inactive: [1] -1.8% | [2] -1% | [3] -0.1%

CC(C)NNC(=O)c1ccncc1
inactive: [1] 1.2% | [2] 1.3% | [3] -7.1%

COc1ccc(C2C3=C(CC(C)(C)CC3=O)N(C)C3=C2C(=O)CC(C)(C)C3)cc1
inactive: [1] 2% | [2] 0.4% | [3] -5.6%

O=C(O)CCCCCNC(=O)Nc1ccc2c(c1)OCCO2
inactive: [1] 1.3% | [2] -1.4% | [3] -10.1%

CC(C)N(Cc1nccn1C)C(=O)CC1C(=O)NCCN1Cc1ccccc1C(F)(F)F (stereo not given)
inactive: [1] -1.2% | [2] -0.8% | [3] 0.4%

O=C(O)CP(=O)(O)O
inactive: [1] 1.3% | [2] 0.3% | [3] -2.7%

CC1(C)CC(=O)C(C2=NC(C)(C)Cc3ccccc32)=C(O)C1
inactive: [1] 0% | [2] 0.9% | [3] -0.4%

CN(C)c1ccc(CNCCC(Cc2ccccc2)c2ccco2)cc1 (stereo not given)
inactive: [1] -4.5% | [2] -0.8% | [3] -8.8%

Nc1ccc(N=Nc2ccccc2)c(N)n1
inactive: [1] -2% | [2] -0.2% | [3] -0.6%

COc1ccc(C2N3CC4(C)CN2CC(C)(C3)C4)cc1OC (stereo not given)
inactive: [1] -0.3% | [2] -1.6% | [3] -4.9%

COc1ccc(NC(=O)C2CSC3c4ccccc4C(=O)N23)cc1 (stereo not given)
inactive: [1] -0.5% | [2] -0.2% | [3] -3.8%

CN1C(=O)NC(c2ccc(O)cc2)C2=C1CN(c1cccc3ccccc13)C2=O (stereo not given)
inactive: [1] 3.2% | [2] -1% | [3] -10.8%

Nc1c2c(nc3ccccc13)CCCC2
inactive: [1] 5.3% | [2] 1.5% | [3] -0.3%

Cc1nc2ccccc2n1CC(=O)NC1CCCC1
inactive: [1] -0.9% | [2] -0.2% | [3] -4.4%

Fc1cc(F)cc(NC(=S)NCCCN2CCOCC2)c1
inactive: [1] 0.9% | [2] -0.7% | [3] -2.9%

C/C(NC(=O)c1cccs1)=C1\C(=O)C[C@@H]2[C@H]1C2(C)C
inactive: [1] 3% | [2] 0.5% | [3] 3.4%

Clc1ccc(OCCCN2CCCCC2)c(Br)c1
inactive: [1] 1.8% | [2] 0.2% | [3] -3.7%

COc1ccc(CCN=CC2=C(O)CC(C)(C)CC2=O)cc1
inactive: [1] 1.2% | [2] -0.7% | [3] -4.5%

Cc1ccc(NCCC(=O)c2ccccc2)cc1Cl
inactive: [1] 4.1% | [2] 0.4% | [3] -2.5%

CCOc1cc2c3c(c1)C(C)=CC(C)(C)N3C(=O)C2=O
inactive: [1] 1.1% | [2] -2.5% | [3] -4%

COc1cccc(CN2CCN(C(=O)c3ccc(-c4ccccc4)cc3)CC2)c1
inactive: [1] 3.8% | [2] -0.4% | [3] -3.1%

CC(CCCC(C)(C)O)NC(=O)c1ccc(OC2CCN(C(=O)C3CC3)CC2)cc1 (stereo not given)
inactive: [1] 0.1% | [2] 0.7% | [3] 1%

Cc1cccc(C)c1NS(=O)(=O)c1ccc(NC(=O)c2ccc(Cl)c([N+](=O)[O-])c2)cc1
inactive: [1] 2.3% | [2] -0.2% | [3] 0.9%

Cn1c(=O)[nH]c2nnc(-c3ccc(Cl)c(Cl)c3)nc2c1=O
inactive: [1] -0.1% | [2] 0.4% | [3] -4.1%

Nc1cc(-c2ccncc2)c[nH]c1=O
inactive: [1] -3.2% | [2] -2% | [3] -5.1%

C1CCC(C(CC2CCCCN2)C2CCCCC2)CC1 (stereo not given)
inactive: [1] -7.7% | [2] 0.4% | [3] -14.1%

Cc1ccc(CSCC(=O)N2CCCC2)cc1
inactive: [1] 2.8% | [2] -0.3% | [3] 0%

COC1(C)CC2C(CC1OC(=O)c1cc([N+](=O)[O-])cc([N+](=O)[O-])c1)C2(C)C (stereo not given)
inactive: [1] -3.2% | [2] -0.5% | [3] -5.5%

OC(CCN1CCCCC1)(c1ccccc1)C1CCCCC1 (stereo not given)
inactive: [1] 3.1% | [2] 1% | [3] 1%

CC(=O)CCCCn1c(=O)c2c(ncn2C)n(C)c1=O
inactive: [1] -1.6% | [2] 0.1% | [3] -6.2%

O=C(CCCC(=O)OCC1CCCO1)OCC1CCCO1 (stereo not given)
inactive: [1] 1.9% | [2] -0.9% | [3] -1.6%

COC(=O)c1cc(-c2c(C)oc3cc(OC)ccc3c2=O)c(C)o1
inactive: [1] -0.4% | [2] -2% | [3] -6.6%

CC(C)Oc1cccc(C(=O)N2CCCC2)c1
inactive: [1] 2.3% | [2] -0.3% | [3] -5.2%

C[C@]12CCC(=O)C=C1CC[C@@H]1[C@@H]2[C@@H](O)C[C@@]2(C)[C@H]1CC[C@]2(O)C(=O)CO
inactive: [1] 2.1% | [2] -1.4% | [3] -10.2%

CCOC(=O)c1c(C)oc2c1C(=O)c1ccccc1C2=O
inactive: [1] 3.1% | [2] 1.4% | [3] -9.3%

C[C@]12CC[C@@H]3c4ccc(O)cc4CC[C@H]3[C@@H]1CC[C@@H]2O
inactive: [1] 3.3% | [2] 1.1% | [3] -1.3%

N/C(=N\OC(=O)CCCOc1ccc(Cl)cc1Cl)c1ccccn1
inactive: [1] 4% | [2] -0.3% | [3] -0.4%

CC(C)CN1CCN(Cc2ccc3ncccc3c2)CC1CCO (stereo not given)
inactive: [1] -0.3% | [2] 0.8% | [3] 0.5%

C=C(CC)C(=O)c1ccc(OCC(=O)O)c(Cl)c1Cl
inactive: [1] -6.2% | [2] -2.2% | [3] -10.3%

COc1ccc(CCN2CNc3c(c(=O)n(C)c(=O)n3C)C2)cc1OC
inactive: [1] 22.1% | [2] 8% | [3] 4.8%

CC(C)(C)C(=O)Nc1cccc(OC(F)(F)C(F)Cl)c1 (stereo not given)
inactive: [1] 3.3% | [2] 0% | [3] -6%

COc1cc2cc(C(=O)O)n(C)c2c(OC)c1OC
inactive: [1] 1.3% | [2] -0.4% | [3] 1.2%

CC(=O)[C@H]1[C@H](C#N)C[C@H]2[C@@H]3CC=C4C[C@@H](O)CC[C@]4(C)[C@H]3CC[C@@]21C
inactive: [1] 4.5% | [2] 1.4% | [3] 4.8%

C[C@H]1C[C@@H]2[C@H]([C@@H](O)C[C@@]3(C)[C@H]2CC[C@]3(O)C(=O)CO)[C@@]2(C)C=CC(=O)C=C12
inactive: [1] -2.2% | [2] 0.7% | [3] -0.7%

CC(C)=CCCC1=CCC2C(=O)NNC(=O)C2C1 (stereo not given)
inactive: [1] -1.6% | [2] -1% | [3] 3%

COc1ccc(CN(CCC(c2ccc(F)cc2)C2CCOC(C)(C)C2)C(=O)c2ccco2)cc1 (stereo not given)
inactive: [1] -2.6% | [2] -0.3% | [3] 1.6%

COc1ccc(/C=C\C(=O)c2c(O)ccc3c(C)cc(=O)oc23)cc1OC
inactive: [1] 1.5% | [2] 0.2% | [3] -2.9%

COc1ccc(-c2cc(C(=O)N3CCOCC3)c3cc(C)ccc3n2)cc1
inactive: [1] -8.2% | [2] -2.6% | [3] 2.3%

CC1(C)Cc2ccccc2-c2n[nH]c(=S)n21
inactive: [1] -0.3% | [2] 0.5% | [3] 1.7%
